Assay [1] in a line: compounds binding Alexa647 anti-His antibody – biochemical, small-molecule microarray, 635 nm fluorescence, artefact control for SMM control protein annotation, primary screen (AID 1128).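 Note: score merges feature fluorescence with signal-to-noise for each printed compound spot.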 Particulars: higher = more signal.
The subject of assay [2] is Human papillomavirus type 1a E7 protein (residues 1-88). The assay is described as follows: HPV1a E7 small-molecule binders, primary screen, biochemical, small-molecule microarray, residues 1-88, 635 nm (AID 1129). Particulars: small-molecule microarray binding, fluorescence 635 nm; higher = more signal.
Assay [3] concerns the target Focal adhesion kinase 1 (Homo sapiens) (UniProt Q05397). The assay is described as follows: PTK2 protein binding on printed compound slides – biochemical, small-molecule microarray, 635/667 nm fluorescence, BSA, DTT, primary screen (AID 1130).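 Note: composite of spot emission at 667 nm and signal to noise over triplicate slides.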 Particulars: 635 nm fluorescence, higher = more signal.
In assay [4] the test system is Fibrinogen (Alexa647-labelled). The assay is described as follows: Alexa647-fibrinogen binding to printed small molecules – biochemical, small-molecule microarray, 635/667 nm fluorescence, artefact control for SMM control-protein annotation, profiling panel (AID 1131).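 Note: z-score merges 667 nm fluorescence with per-spot signal-to-noise over triplicate slides.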 Particulars: fibrinogen-A647 binding fluorescence, higher = more signal.
Assay [5] deals with Follistatin (Homo sapiens) (UniProt P19883). The assay is described as follows: FST protein binding to printed compounds – biochemical, small-molecule microarray, 635/667 nm fluorescence, primary screen (AID 1132). The conditions noted are these: 635 nm fluorescence, higher = more signal.
In assay [6] the target is Fibroblast growth factor 2 (Homo sapiens) (UniProt P09038). Nature of the assay: basic fibroblast growth factor binding to printed compounds – biochemical, small-molecule microarray, 635/667 nm fluorescence, primary screen (AID 1133). The conditions noted are these: FGF2, fluorescence 635/667, higher = more signal.
The nature of assay [7]: JC-1 mitochondrial potential readout, lung cancer cells – cell-based, A549, JC-1 fluorescence, basal, 24 h, 100 nL, profiling panel (AID 1138).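 Note: A549 lung adenocarcinoma cells under basal conditions with no added stimulus; test concentration not given here.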 The conditions noted are these: higher = more signal.
A further assay deals with Lefty1. Nature of the assay: Lefty1 protein binding to printed compounds – biochemical, small-molecule microarray, 635/667 nm fluorescence, primary screen (AID 1139). The conditions noted are these: fluorescence 635/667, higher = more signal.
The test system of assay [8] is wheat germ agglutinin (Triticum aestivum), Alexa647-labelled. Nature of the assay: Alexa647-WGA lectin binding to printed small molecules – biochemical, small-molecule microarray, 635/667 nm fluorescence, artefact control for SMM control-protein annotation, profiling panel (AID 1140).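 Note: score merges 667 nm feature emission with signal to noise over triplicate slides.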 The conditions noted are these: WGA-A647 binding, 635 nm fluorescence, higher = more signal.

Assay [9] deals with Luciferin 4-monooxygenase (Photinus pyralis) (UniProt P08659). Nature of the assay: inhibition of purified Photinus pyralis luciferase – biochemical, luminescence, purified enzyme, 2006 set, primary screen (AID 1141).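 Note: cell-free assay with purified firefly luciferase at 100 ng per well in PBS; test concentration not given here.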 Particulars: purified firefly luciferase, SteadyGlo luminescence, 30 min; higher = more signal, called active from +8 up or from −8 down.
Assay [10] has as its system Wnt5a (protein binding on small-molecule microarray). Nature of the assay: small molecules binding Wnt5a protein – biophysical, small-molecule microarray, 635/667 nm fluorescence, primary screen (AID 1142).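 Note: fluorescence read at 667 nm with signal to noise per printed feature.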 The conditions noted are these: 635 nm fluorescence, higher = more signal.
A short description of assay [11]: ATP-based viability of Huh7 replicon cells – cell-based, CellTiter-Glo luminescence, basal, 48 h, cytotoxicity control for HCV replication inhibitor project, primary screen (AID 1143).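 Note: Huh7 hepatoma cells carrying a hepatitis C replication reporter with no stimulus; test concentration not given here.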 The conditions noted are these: higher = more signal, called active from +8 up or from −8 down.
The nature of assay [12]: Pseudomonas biofilm growth suppression – PAO1 strain, BacTiter-Glo luminescence, LB-PBS, primary screen (AID 1144). The conditions noted are these: P. aeruginosa PAO1 biofilm, 12 h, higher = more signal.
Assay [13] can be described thus: basal CRE-LacZ reporter activity in PC12 – cell-based, unstimulated, primary screen (AID 1145). Particulars: no forskolin, luminescence, 4.5 h, higher = more signal, called active from +8 up or from −8 down.
Assay [14] can be described thus: forskolin-driven CRE-LacZ activity in PC12 – cell-based, CRE-LacZ reporter, forskolin-stimulated, primary screen (AID 1146).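 Note: PC12 cells with 6xCRE LacZ reporter stimulated by forskolin 10 µM; beta-galactosidase reporter signal reflecting CREB driven transcription.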 The conditions noted are these: luminescence, 4.5 h, higher = more signal, called active from +8 up or from −8 down.
In assay [15] the target is Streptavidin (Streptomyces avidinii) (UniProt P22629). The assay is described as follows: compounds binding control protein streptavidin – biophysical, small-molecule microarray, 635/667 nm fluorescence, artefact control for SMM compound annotation, primary screen (AID 1147).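 Note: signal reflects streptavidin binding to arrayed compounds as a control protein.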 Particulars: higher = more signal.
The nature of assay [16]: probe aInhba binding on compound microarray – biochemical, small-molecule microarray, 635/667 nm fluorescence, primary screen (AID 1148).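 Note: score merges 667nm spot fluorescence with signal-to-noise for antibody binding to printed compounds.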 Particulars: higher = more signal.
Assay [17] has as its target Torsin-1A (Homo sapiens) (UniProt O14656). Nature of the assay: TOR1A wild-type binding on microarray – cell lysate, small-molecule microarray, lysate, 635/667 nm, primary screen (AID 1149). Particulars: COS7 hTOR1A-WT lysate, 635 nm fluorescence, higher = more signal.
Assay [18] has the same target. Nature of the assay: torsin A mutant lysate binding on microarrays – cell lysate, small-molecule microarray, COS7 lysate, 635/667 nm fluorescence, primary screen (AID 1150).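 Note: score pools 667 nm emission and signal to noise measuring lysate protein binding.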 The conditions noted are these: COS7 hTOR1A mutant lysate, 635 nm fluorescence, higher = more signal.
Assay [19] concerns Sonic hedgehog protein (Shh). Nature of the assay: Sonic hedgehog microarray binding compounds – biochemical, small-molecule microarray, 635/667 nm fluorescence, primary screen (AID 1151).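 Note: Shh protein binding to compounds spotted on small-molecule microarray slides; score combines spot fluorescence intensity with signal-to-noise across triplicate slides.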 The conditions noted are these: 635 nm fluorescence, higher = more signal.

The source made the active and inactive calls. Unless noted, the rule behind the calls is not given here.

Chain of Torsin-1A (Homo sapiens) (O14656 whole entry, looked up): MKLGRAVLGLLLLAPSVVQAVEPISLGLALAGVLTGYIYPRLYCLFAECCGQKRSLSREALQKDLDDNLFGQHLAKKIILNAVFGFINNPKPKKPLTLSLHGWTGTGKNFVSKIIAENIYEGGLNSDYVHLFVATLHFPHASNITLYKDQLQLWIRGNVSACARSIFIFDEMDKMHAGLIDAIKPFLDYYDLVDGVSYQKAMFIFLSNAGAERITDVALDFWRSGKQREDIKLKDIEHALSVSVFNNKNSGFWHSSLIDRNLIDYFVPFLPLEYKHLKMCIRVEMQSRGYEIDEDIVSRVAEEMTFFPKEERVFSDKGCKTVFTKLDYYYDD
Chain of Focal adhesion kinase 1 (Homo sapiens) (Q05397 whole entry, looked up): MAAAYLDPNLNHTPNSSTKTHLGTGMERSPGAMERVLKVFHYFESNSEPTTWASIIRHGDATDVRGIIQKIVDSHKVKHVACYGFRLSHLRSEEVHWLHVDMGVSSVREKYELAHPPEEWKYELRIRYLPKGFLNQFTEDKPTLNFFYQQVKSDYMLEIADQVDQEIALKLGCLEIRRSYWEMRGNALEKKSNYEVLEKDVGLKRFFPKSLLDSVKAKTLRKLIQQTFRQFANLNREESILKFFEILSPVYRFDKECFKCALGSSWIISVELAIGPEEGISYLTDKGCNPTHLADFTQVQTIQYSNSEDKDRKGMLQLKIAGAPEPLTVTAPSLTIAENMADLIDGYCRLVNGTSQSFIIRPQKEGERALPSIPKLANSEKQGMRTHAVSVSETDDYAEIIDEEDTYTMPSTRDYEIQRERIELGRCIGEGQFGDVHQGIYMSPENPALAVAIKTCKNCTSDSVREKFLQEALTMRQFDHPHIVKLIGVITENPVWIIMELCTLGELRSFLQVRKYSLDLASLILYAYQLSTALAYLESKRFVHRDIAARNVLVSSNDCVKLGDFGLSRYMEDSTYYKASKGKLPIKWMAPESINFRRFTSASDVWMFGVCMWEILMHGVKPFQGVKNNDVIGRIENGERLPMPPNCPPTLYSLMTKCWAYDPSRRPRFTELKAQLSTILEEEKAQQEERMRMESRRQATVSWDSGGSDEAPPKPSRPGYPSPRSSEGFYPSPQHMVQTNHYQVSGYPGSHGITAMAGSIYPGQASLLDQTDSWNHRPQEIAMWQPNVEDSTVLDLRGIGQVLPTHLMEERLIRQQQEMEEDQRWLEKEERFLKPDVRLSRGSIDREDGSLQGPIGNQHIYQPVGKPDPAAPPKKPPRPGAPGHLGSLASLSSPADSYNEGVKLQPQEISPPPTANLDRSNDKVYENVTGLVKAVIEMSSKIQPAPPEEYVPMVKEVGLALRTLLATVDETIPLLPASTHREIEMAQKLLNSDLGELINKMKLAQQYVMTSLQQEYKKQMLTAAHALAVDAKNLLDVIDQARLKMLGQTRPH
Chain of Follistatin (Homo sapiens) (P19883 whole entry, looked up): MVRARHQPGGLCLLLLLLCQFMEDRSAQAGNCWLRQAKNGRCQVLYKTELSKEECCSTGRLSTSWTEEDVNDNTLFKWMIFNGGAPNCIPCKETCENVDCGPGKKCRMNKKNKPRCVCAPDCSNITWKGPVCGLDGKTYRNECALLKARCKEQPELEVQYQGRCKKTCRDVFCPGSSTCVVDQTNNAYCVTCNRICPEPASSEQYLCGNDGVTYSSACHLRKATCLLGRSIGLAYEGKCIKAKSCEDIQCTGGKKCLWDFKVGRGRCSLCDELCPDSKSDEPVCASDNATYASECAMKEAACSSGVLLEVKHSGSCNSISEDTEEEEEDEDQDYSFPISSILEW
Chain of Streptavidin (Streptomyces avidinii) (P22629 whole entry, looked up): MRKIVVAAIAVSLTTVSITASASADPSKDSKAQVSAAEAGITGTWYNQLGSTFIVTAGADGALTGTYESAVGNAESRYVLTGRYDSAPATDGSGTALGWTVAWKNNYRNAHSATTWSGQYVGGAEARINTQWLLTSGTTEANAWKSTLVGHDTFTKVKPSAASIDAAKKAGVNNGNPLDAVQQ
Chain of Fibroblast growth factor 2 (Homo sapiens) (P09038 whole entry, looked up): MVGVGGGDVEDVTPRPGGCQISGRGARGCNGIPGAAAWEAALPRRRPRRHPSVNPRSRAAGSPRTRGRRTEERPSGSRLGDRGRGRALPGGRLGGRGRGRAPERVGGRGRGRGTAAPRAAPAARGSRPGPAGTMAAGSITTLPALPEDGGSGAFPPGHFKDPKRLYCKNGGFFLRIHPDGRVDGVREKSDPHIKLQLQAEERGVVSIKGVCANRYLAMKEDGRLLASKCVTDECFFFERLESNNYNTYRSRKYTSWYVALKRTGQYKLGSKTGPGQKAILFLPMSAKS
Chain of Luciferin 4-monooxygenase (Photinus pyralis) (P08659 whole entry, looked up): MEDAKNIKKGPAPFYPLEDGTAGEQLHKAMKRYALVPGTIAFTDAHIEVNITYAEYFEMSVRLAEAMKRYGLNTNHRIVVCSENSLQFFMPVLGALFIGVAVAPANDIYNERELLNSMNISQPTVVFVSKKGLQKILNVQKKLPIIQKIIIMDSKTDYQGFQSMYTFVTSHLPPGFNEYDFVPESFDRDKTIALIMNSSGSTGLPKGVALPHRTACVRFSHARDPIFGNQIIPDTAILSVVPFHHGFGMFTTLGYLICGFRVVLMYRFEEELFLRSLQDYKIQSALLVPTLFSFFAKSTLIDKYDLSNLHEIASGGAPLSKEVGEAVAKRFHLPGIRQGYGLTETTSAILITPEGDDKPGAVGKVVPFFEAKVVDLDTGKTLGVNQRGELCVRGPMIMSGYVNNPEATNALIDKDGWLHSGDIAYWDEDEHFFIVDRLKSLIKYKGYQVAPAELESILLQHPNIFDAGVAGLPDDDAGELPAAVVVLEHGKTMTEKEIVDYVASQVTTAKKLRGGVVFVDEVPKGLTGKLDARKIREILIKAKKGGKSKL

In the case of `O=C1O[C@@H](c2ccccc2)[C@@H](c2ccccc2)N2[C@@H](c3ccc(O)cc3)[C@]3(C(=O)Nc4ccc(C#CCCO)cc43)[C@@H](C(=O)NC[C@H](O)c3ccccc3)[C@H]12`, the composite z-score was 0.206 in assay [1]; -0.386 in assay [2]; -0.141 in [3]; -1.38 in assay [4]; -0.162 in [5]; -1.11 in assay [6]. Also, the composite z-score was 0.0328 with Lefty1; 1.12 in assay [8]; -0.738 in assay [10]; -0.791 in assay [15]; -0.128 in [16]; -0.664 with Torsin-1A (Homo sapiens) [17]. The composite z-score with Torsin-1A (Homo sapiens) [18] was determined as 0.229; in assay [19], 0.304. Also, the z-score in [7] was -1.57; in [9], 0.411 (inactive); in assay [11], 0.058 (inactive); in assay [12], 0.142 (inactive); in [13] it was -1.15 (inactive); in assay [14], -0.869 (inactive).

Consider `CCOC(=O)C[C@H]1[C@H](OC(=O)c2ccc(C(=O)c3ccccc3)cc2)[C@@H](NC(=O)c2ccc3ccccc3c2)c2cc(OCCCO)ccc2N1C(=O)c1ccccc1`, for which the composite z-score in assay [1] worked out at 0.405; in assay [2] it was 1.13; in assay [3] it was 0.287; in [4], 0.73; in [5], 0.599; in assay [6], 0.436. For the same molecule, the composite z-score is 1.14 in the assay with Lefty1; 1.1 in assay [8]; 0.173 in [10]; 0.849 in [15]; -0.105 in assay [16]; 0.196 with Torsin-1A (Homo sapiens) [17]. Moreover, the composite z-score was 0.321 in the assay with Torsin-1A (Homo sapiens) [18] and 0.867 in assay [19]. Besides, the z-score is 0.315 in assay [7]; -0.204 (inactive) in assay [9]; -0.0506 (inactive) in assay [11]; -0.0382 (inactive) in assay [12]; 0.0777 (inactive) in assay [13]; -0.506 (inactive) in assay [14].

As to `COCCOC(=O)N1C(=O)[C@@]2(c3cc(C#CC4(O)CCCCCC4)ccc31)[C@H](C(N)=O)[C@H]1C(=O)O[C@H](c3ccccc3)[C@H](c3ccccc3)N1[C@@H]2c1ccccc1OCCO`, the composite z-score is 1.84 in assay [1]; 1.22 in assay [2]; 0.988 in [3]; 0.662 in [4]; 1.17 in assay [5]; 1.56 in [6]. Also, the composite z-score was 0.569 with Lefty1; 0.26 in [8]; 0.507 in [10]; 0.143 in [15]; -0.522 in assay [16]; 0.329 with Torsin-1A (Homo sapiens) [17]. Further, the composite z-score was found to be 0.445 with Torsin-1A (Homo sapiens) [18] and 1.34 in [19]. Besides, the z-score in assay [7] was -0.994; in assay [9], -0.806 (inactive); in assay [11], -6.12 (inactive); in assay [12], 0.533 (inactive); in [13], 0.0921 (inactive); in [14], 0.0643 (inactive).

`CCOC(=O)C[C@H]1[C@H](OC(=O)c2ccc(-c3ccccc3)cc2)[C@@H](NC(=O)c2ccc3ccccc3n2)c2cc(OCCCO)ccc2N1C(=O)c1ccccc1`: the composite z-score turned out to be 1.14 in assay [1]; 1 in assay [2]; 0.059 in [3]; 0.702 in [4]; 0.779 in assay [5]; 0.736 in [6]. Further, the composite z-score in the assay with Lefty1 was found to be 0.815; in assay [8], 0.262; in assay [10], 0.111; in assay [15], 0.968; in [16], 0.109; in the assay with Torsin-1A (Homo sapiens) [17], 0.448. Also, the composite z-score in the assay with Torsin-1A (Homo sapiens) [18] is 0.397; in [19], 0.861. Also, the z-score in assay [7] is -0.332; in assay [9], 0.371 (inactive); in assay [11], -0.727 (inactive); in assay [12], 0.306 (inactive); in assay [13], -0.477 (inactive); in assay [14], -0.169 (inactive).

Values taken from PubChem BioAssay.
